Among the data in PubChem BioAssay (NCI) are growth values, retold here.

Common to all, as to assay: NCI-60 one-dose screen, 48 h (100 = growth as untreated, 0 = no growth, -100 = all killed)
Holding throughout (details): 10 µM unless noted

The test system of assay [1] is HCT-15 colon.
Assay [2] concerns HT29 colon.
Assay [3] deals with SNB-75 CNS.
Assay [4] relates to SNB-19 CNS.
Assay [5] concerns U251 CNS.
Assay [6] has as its system PC-3 prostate.
Assay [7] relates to SK-MEL-5 melanoma.
For assay [8], the system named is UACC-62 melanoma.
Assay [9] has as its system LOX IMVI melanoma.
Assay [10] deals with SK-MEL-28 melanoma.
In assay [11] the test system is SK-MEL-2 melanoma.
The subject of assay [12] is EKVX NSCLC.
Assay [13] relates to SN12C renal.
The test system of assay [14] is UO-31 renal.
The subject of assay [15] is ACHN renal.
Assay [16] relates to CAKI-1 renal.
For assay [17], the system named is A498 renal.
Assay [18] relates to CCRF-CEM leukemia.
In assay [19] the test system is MOLT-4 leukemia.
Assay [20] has as its system TK-10 renal.

About 83,000 compounds went through this panel and 20% of them were active in at least one assay; those are over-represented in the sample as a whole.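 48-hour exposure, single concentration, 96-well plates; percent growth endpoint where 0 means no net growth. Active: below 10.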 A number with no mark means an inactive call. Active and inactive are the calls of the source.

Regarding `C#C[C@]1(O)CCC2C3CCc4cc(O)ccc4C3CC[C@@]21C` (stereo not given in full), the growth in [1] is 31.9%; in assay [2], 11.7%; in assay [3] it was 38.8%; in assay [4] it was 53.1%; in assay [5] it was 32.2%; in [6], 64.9%. In addition, the growth in [7] was 8.95% (active); in [8], 30.5%; in assay [9], 41.8%; in assay [10], 59.2%; in assay [11] it was 18.5%; in assay [12] it was 31.6%. Moreover, the growth is 52.3% in assay [13]; 55.7% in assay [14]; 60.4% in [15]; 45.3% in assay [16]; 49.2% in assay [17]; 39% in assay [18]. In addition, the growth in assay [19] was 23.4%.

`C[C@@H]1CN(c2nc3c(cc2F)c(=O)c(C(=O)O)cn3C(C)(C)C)C[C@H](C)N1`: the growth in assay [1] was 106%; in [2] it was 95.8%; in assay [3] it was 114%; in assay [4] it was 106%; in assay [5], 103%; in assay [6] it was 89.1%. The growth was 92.4% in assay [7]; 90% in assay [8]; 90.5% in assay [9]; 122% in assay [10]; 97.1% in [11]; 104% in assay [12]. The growth is 104% in assay [13]; 94.2% in assay [14]; 99.8% in [15]; -7.72% (active) in assay [16]; 107% in assay [17]; 102% in assay [18]. Besides, the growth in assay [19] was 101%.

Regarding `O=C(Nc1ccccc1)P(=O)(O)c1ccccc1`, the growth in assay [1] was 99.5%; in assay [2], 114%; in assay [3] it was 78.8%; in [4], 103%; in [5], 94.6%; in [6], 95.5%. The growth was 102% in [7]; 94.1% in assay [8]; 96% in assay [9]; 102% in [10]; 118% in assay [11]; 113% in assay [12]. In addition, the growth in assay [13] is 92.1%; in assay [14] it was 76.9%; in [20], 107%; in [16], 117%; in assay [18], 120%; in assay [19], 95%.

As to `O=C1/C(=C\c2coc3ccccc3c2=O)c2ccccc2N1c1c(Cl)cccc1Cl`, the growth in assay [1] is 24.7%; in assay [2], 47.6%; in [3], 62.7%; in assay [4], 62.6%; in [5], 36%; in assay [6] it was 31.8%. Besides, the growth in assay [7] was 20.3%; in [8], 36.6%; in [9], 37.1%; in assay [10] it was 47.3%; in [11] it was 85.7%; in assay [12] it was 33.1%. The growth in assay [13] was 59.5%; in [14], 42.6%; in assay [15], 54.6%; in assay [16] it was -7.88% (active); in [17], 12.6%; in assay [18] it was 21.1%. The growth in assay [19] was 19%.

Consider `C[C@]12CCC(=O)C=C1CC[C@H]1[C@@H]3C[C@@H](O)[C@](O)(C(=O)CO)[C@@]3(C)C[C@H](O)[C@@]12F`, for which the growth in assay [1] was 102%; in assay [2], 103%; in assay [3] it was 108%; in assay [4], 99.9%; in assay [5], 109%; in assay [6], 95.3%. Further, the growth was 101% in assay [7]; 98% in assay [8]; 96% in assay [9]; 107% in [10]; 109% in [11]; 88.4% in assay [12]. For the same compound, the growth in assay [13] is 82.9%; in [14] it was 74.1%; in [20], 104%; in assay [15], 104%; in assay [17], 97.2%; in [18], 97.1%. In addition, in assay [19], the growth was 84.1%.

Take `CC(C)CC1NC(=O)C(CCCN)NC(=O)C(C(C)C)NC(=O)C2CCCN2C(=O)C(Cc2ccccc2)NC(=O)C(CC(C)C)NC(=O)C(CCCN)NC(=O)C(C(C)C)NC(=O)C2CCCN2C(=O)C(Cc2ccccc2)NC1=O` (stereo not given): the growth in assay [1] was 7.83% (active); in [2] it was -51.7% (active); in assay [3] it was -81.5% (active); in [4], -83% (active); in assay [5], -94.4% (active); in assay [6], -49.2% (active). Besides, the growth in [7] is -98.3% (active); in [8] it was -75.3% (active); in [9] it was -86.7% (active); in assay [10] it was -72.1% (active); in assay [11] it was -94% (active); in [12] it was -87.3% (active). In addition, the growth in [13] was -82.2% (active); in [14] it was -20% (active); in assay [15], -19.8% (active); in assay [16], -14.8% (active); in [17] it was -70.1% (active); in [18], -59.3% (active). Besides, in [19], the growth was -51.3% (active).

As for `CSc1nc(N)c2c(n1)N(C)C=NS2(=O)=O`, the growth in assay [1] was 103%; in assay [2], 124%; in assay [3], 93.3%; in [4] it was 107%; in assay [5], 103%; in assay [6] it was 94.7%. Also, the growth in assay [7] was 104%; in assay [8], 97.4%; in assay [9] it was 98.3%; in [10], 122%; in [11] it was 123%; in assay [12], 113%. The growth is 99.3% in assay [13]; 87.1% in assay [14]; 109% in [20]; 98.2% in [16]; 94.4% in assay [18].

For the compound `CC(C)Sc1nc(-c2ccc(Br)cc2)c(C#N)c(N2CCCCC2)n1`, the growth in assay [1] is 96.2%; in assay [2] it was 94.5%; in [3], 99.4%; in [4], 105%; in [5], 99.9%; in assay [6], 97.5%. Further, the growth in assay [7] is 101%; in assay [8], 82.6%; in assay [9], 108%; in assay [10], 105%; in assay [11], 108%; in [12], 93.3%. Further, the growth in [13] is 94.3%; in [14] it was 95.3%; in assay [15], 101%; in [16] it was 95.9%; in assay [17], 83.8%; in assay [18], 95.2%. The growth in assay [19] is 110%.

For `CCC(=O)Nc1cc2c(cc1Cl)-c1ccccc1C2`, the growth in [1] was 94.9%; in assay [2], 114%; in [3], 83.1%; in [4], 101%; in assay [5], 96.4%; in assay [6], 80.5%. Also, the growth in [7] was 93.5%; in [8] it was 84.8%; in assay [9], 88.2%; in assay [10] it was 122%; in assay [11], 97.5%; in [12] it was 57.1%. For the same compound, the growth was 68.7% in assay [13]; 42.5% in [14]; 110% in assay [20]; 83.6% in [16]; 83.6% in assay [17]; 72.3% in assay [18]. In addition, the growth in assay [19] was 82.1%.

For the compound `Cc1ccc2nc(SCC(=O)Nc3ccc(-c4nc5ccccc5s4)c(Cl)c3)[nH]c2c1`, the growth was 101% in [1]; 106% in assay [2]; 94.6% in assay [3]; 102% in assay [4]; 105% in assay [5]; 107% in assay [6]. Further, the growth in [7] was 102%; in assay [8] it was 90.3%; in [9], 107%; in assay [10] it was 118%; in [11], 105%; in assay [12] it was 119%. The growth in assay [13] was 107%; in assay [14], 95%; in assay [15], 106%; in assay [16], 105%; in assay [17] it was 105%; in assay [18] it was 103%. Moreover, the growth in assay [19] is 99.8%.

Regarding `CCSc1nc(Nc2ccc(S(=O)(=O)Nc3ccon3)cc2)c(C#N)c(-c2cccc(Br)c2)n1`, the growth was 87.3% in assay [1]; 91.8% in [2]; 93.3% in assay [3]; 100% in assay [4]; 81.1% in [5]; 79.6% in assay [6]. Further, the growth in assay [7] was 85.4%; in assay [8] it was 91.5%; in [9] it was 94.1%; in [10], 103%; in assay [11], 119%; in [12] it was 87.7%. Besides, the growth in [13] is 99.2%; in assay [14] it was 102%; in [15], 91.3%; in assay [16], 87.8%; in assay [17] it was 93.7%; in [18], 77.7%. In addition, the growth in [19] was 72.6%.

As to `COc1cc(/C=C2\CN(C)CC3=C2Nc2nc(SC)[nH]c(=O)c2C3c2cc(OC)c(OC)c(OC)c2)cc(OC)c1OC` (stereo not given), the growth in assay [1] is 36.6%; in assay [2], 15%; in [3], 27.8%; in assay [4] it was 66.8%; in [5], 20.6%; in assay [6], 68%. Moreover, the growth in assay [7] was 58.2%; in assay [8], 30%; in assay [9] it was 3.87% (active); in [10], 44.9%; in assay [11], 71.8%; in assay [12] it was 83.7%. Also, the growth is 24.2% in assay [13]; 52.4% in assay [14]; 39.2% in assay [15]; 14.5% in assay [16]; 95.9% in [17]; -0.341% (active) in assay [18]. In addition, the growth in assay [19] is 0.96% (active).
